# Data from the supplement of paper PMC12669032.
# Unmarked numbers belong to inactive results.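 How the source made its calls: active = AUC reduced over 20% with Padj below 0.05 in at least 2 of 3 replicates; inactive = otherwise.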
# Assays:
# Assay in all cases: growth AUC relative to DMSO control (median of replicates) (fraction); higher = more growth (less inhibition), active = hit call of the paper
# Conditions in all cases: 20 µM; 24 h
# [1] = tested on: Akkermansia muciniphila
# Outline: (§1)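 In round-bottom 96-well plates sealed with pierced gas-permeable seals, gut bacterial monocultures in mGAM were grown anaerobically at 37 °C from OD600 0.05 with 20 µM compound (1% DMSO). OD600 readings were taken hourly for 24 h, and the minimum OD was set to 0. Area under the growth curve was then normalised to the plate median of solvent-only wells, or to row and column medians on the industrial chemical plate. The value given is the median of three biological replicates grown on separate days.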
# [2] = tested on: Bacteroides caccae
# Outline: as §1
# [3] = tested on: Bacteroides clarus
# Outline: as §1
# [4] = tested on: Bacteroides dorei
# Outline: as §1
# [5] = tested on: Bacteroides stercoris
# Outline: as §1
# [6] = tested on: Bacteroides thetaiotaomicron
# Outline: as §1
# [7] = tested on: Bacteroides uniformis
# Outline: as §1
# [8] = tested on: Bifidobacterium longum subsp. longum
# Outline: as §1
# [9] = tested on: Clostridium difficile
# Outline: as §1
# [10] = tested on: Collinsella aerofaciens
# Outline: as §1
SMILES,growth AUC [1],growth AUC [2],growth AUC [3],growth AUC [4],growth AUC [5],growth AUC [6],growth AUC [7],growth AUC [8],growth AUC [9],growth AUC [10]
CCCN(CC1CC1)c1c([N+](=O)[O-])cc(C(F)(F)F)cc1[N+](=O)[O-],1.35,0.93,1.03,0.953,1.42,1,1.03,1.03,0.979,0.955
COP(=S)(OC)Oc1ccc(S(N)(=O)=O)cc1,1.02,1.03,0.995,1,0.984,0.984,1.02,0.969,0.992,0.984
CC(=NCc1ccc(Cl)nc1)NC#N,1.01,1.02,1.05,1.04,1.1,0.99,1.03,1.02,1.03,1.02
ClC1=C(Cl)C2(Cl)C3C4C=CC(C4)C3C1(Cl)C2(Cl)Cl (stereo not given),1.11,1.02,0.987,1.01,1.02,1.03,1.01,0.998,1.02,1.01
CC(CCl)OP(=O)(OC(C)CCl)OC(C)CCl (mixture of isomers),1.14,1,0.998,0.973,0.994,1,0.958,1.05,1.02,0.951
CCNc1nc(Cl)nc(NC(C)C)n1,1.05,0.956,1.01,0.945,0.964,1.01,1.01,1.02,0.944,1.04
CC(Cl)(Cl)C(=O)O,0.869,1.05,1.02,1.02,1.02,1.01,1.02,0.983,0.999,1.02
Oc1ccc(Cc2ccc(O)cc2)cc1,0.954,0.992,1.03,0.998,1.05,1.02,1.01,0.975,1.02,1.01
CNC(=O)O/N=C/C(C)(C)S(C)=O (stereo not given),0.978,1.04,0.991,1.01,1.02,0.988,1.03,0.935,1.01,1.02
O=C(O)C(F)(F)C(F)(F)C(F)(F)C(F)(F)C(F)(F)C(F)(F)C(F)(F)C(F)(F)C(F)(F)F,0.991,0.977,0.933,1.01,0.998,1.1,1.02,0.939,0.968,0.984
CCCCOCN(C(=O)CCl)c1c(CC)cccc1CC,1.07,0.909,0.955,0.944,1.25,0.923,0.954,0.996,0.979,0.928
C#CCOc1ccc(CCNC(=O)C(OCC#C)c2ccc(Cl)cc2)cc1OC (stereo not given),1.02,0.94,0.948,0.957,0.898,0.951,0.901,1.02,0.981,1
Nc1ncn[nH]1,0.877,1.04,1.01,1.02,0.931,1.01,0.997,1.02,1.01,0.995
CCOP(=S)(OCC)Oc1cnc2ccccc2n1,0.881,0.925,0.94,0.993,0.934,0.895,0.867,0.987,0.988,0.992
COC(=O)c1ccccc1S(=O)(=O)NC(=O)Nc1nc(C)cc(C)n1,1.07,0.962,0.988,0.968,0.859,0.979,1.02,1.1,1,0.949
C1CCC(NC2CCCCC2)CC1.O=NO,0.874,0.983,0.991,0.991,0.831,0.984,0.943,0.967,1.01,1.08
CCCN(CCCl)c1c([N+](=O)[O-])cc(C(F)(F)F)cc1[N+](=O)[O-],1.01,0.977,0.95,0.94,0.93,0.918,0.927,1.07,0.995,0.961
CCOP(=O)(Sc1ccccc1)Sc1ccccc1,1.16,0.985,0.895,0.927,0.795,0.932,0.881,1.02,0.984,1.03
O=c1oc2ccccc2c(O)c1C1CCCc2ccccc21 (stereo not given),1.15,0.938,0.916,0.926,1.09,0.796 (active),0.701 (active),1.09,1.02,1
CC/C(=N\OC/C=C/Cl)C1=C(O)CC(C2CCOCC2)CC1=O (stereo not given),1.04,0.993,1.03,1,1.03,1.02,0.985,1.37,1.01,1.03
CCOC(=O)N(C)C(=O)CSP(=S)(OCC)OCC,1.11,1.04,0.999,1.01,1.01,0.994,0.991,0.991,1.01,0.997
CC1(C)[C@H](C=C(Cl)Cl)[C@H]1C(=O)OCc1c(F)c(F)cc(F)c1F,0.957,1.02,0.992,1.07,1.03,0.993,1.04,0.954,1.08,1
CCNc1nc(NC(C)C)nc(OC)n1,1.15,0.971,1.02,0.941,1.03,1,0.969,1.01,0.981,0.962
COP(=S)(OC)Oc1cc(Cl)c(Cl)cc1Cl,1.09,0.936,1.02,0.947,1.17,1.03,0.939,0.947,1.02,1.04
CCc1nn(C)c(C(=O)NCc2ccc(Oc3ccc(C)cc3)cc2)c1Cl,0.877,0.935,0.932,0.974,0.633,0.967,0.984,0.81,1.04,0.952
CCNP(=S)(OC)O/C(C)=C/C(=O)OC(C)C (stereo not given),0.983,0.966,0.957,0.998,1,0.953,0.993,0.983,0.986,1.01
CCOP(=S)(OCC)Oc1ccc2c(C)c(Cl)c(=O)oc2c1,1.1,0.952,0.957,0.98,0.891,0.934,0.95,0.968,1,1
COP(=S)(OC)Oc1ccc(C#N)cc1,1.1,1,1.03,1.04,1.02,0.989,1.04,1.01,1.03,1.01
CCN(CC)c1c([N+](=O)[O-])cc(C(F)(F)F)c(N)c1[N+](=O)[O-],0.987,0.94,0.977,0.956,1.09,0.88,0.972,0.913,1,1
